Laboratory results reported in PubChem BioAssay (NCATS).
Values joined by “and” are separate entries in the source; they are usually repeats but may differ in a detail not shown here. Equal values may be shown once. Results filed as inconclusive are left out. Entries that show only a call come without a potency. More than one record can exist for a structure, and the calls need not agree. Active and inactive are the calls of the source. Unless noted, calls follow the shape of the dose curve; as a rule, active = well fitted curve in the direction sought with a large enough effect; inconclusive = small, poorly fitted or top-dose-only effect, or another doubt; inactive = no such curve, though single readings can be large; an effect the other way counts as inactive or inconclusive.

Assays:
[1] = molecular target: Nicotinamide N-methyltransferase (Homo sapiens) (UniProt P40261); assay: Confirmatory Screen for Target Class Profiling of Small Molecule Inhibitors of Methyltransferases (AID 1745852); details: MTase-Glo luminescence, SAH detection, recombinant enzyme; measured here: NNMT max response; stronger effect = lower value
Nicotinamide N-methyltransferase (Homo sapiens), sequence (P40261 whole entry, looked up): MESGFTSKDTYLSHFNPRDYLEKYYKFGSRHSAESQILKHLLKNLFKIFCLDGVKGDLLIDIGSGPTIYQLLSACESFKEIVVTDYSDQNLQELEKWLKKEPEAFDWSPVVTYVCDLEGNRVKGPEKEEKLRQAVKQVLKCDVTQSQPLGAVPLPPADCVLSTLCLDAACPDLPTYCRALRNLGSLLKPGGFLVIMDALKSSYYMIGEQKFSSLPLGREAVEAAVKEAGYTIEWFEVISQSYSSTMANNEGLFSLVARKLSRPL

[2] = molecular target: Phenylethanolamine N-methyltransferase (Homo sapiens) (UniProt P11086); assay: as above; details: MTase-Glo luminescence, SAH detection, recombinant enzyme; measured here: PNMT max response; stronger effect = lower value
Phenylethanolamine N-methyltransferase (Homo sapiens), sequence (P11086 whole entry, looked up): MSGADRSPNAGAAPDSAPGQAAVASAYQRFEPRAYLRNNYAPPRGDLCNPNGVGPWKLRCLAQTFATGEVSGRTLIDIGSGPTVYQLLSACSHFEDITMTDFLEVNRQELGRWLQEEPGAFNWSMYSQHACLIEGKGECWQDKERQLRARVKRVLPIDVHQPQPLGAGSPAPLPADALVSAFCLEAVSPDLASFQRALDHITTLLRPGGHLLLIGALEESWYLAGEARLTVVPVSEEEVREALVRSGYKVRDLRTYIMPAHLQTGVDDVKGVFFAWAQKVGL

[3] = NCATS anti-infectives library activity on the primary C. elegans qHTS viability assay (AID 1745855; calls by dose curve; also: potency is read from the fitted curve at half-maximal effect); details: C. elegans worm area imaging, day 7; series mostly up to 41.8 µM
In short: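 Titration-based screen in worms: eggs hatched overnight in M9, L1 larvae fed TOP10 capsules in S medium with compound, incubated 21 °C for 7 days; fluorescent objects gated by size and intensity at days 0, 3 and 7.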

[4] = molecular target: Phospholipid hydroperoxide glutathione peroxidase GPX4 (Homo sapiens) (UniProt P36969); assay: Primary qHTS Assay for Inhibitors of Recombinant Selenoprotein Glutathione Peroxidase 4 (GPX4) (AID 1845192); details: recombinant GPX4, GR-coupled NADPH fluorescence, 15 min; series mostly up to 50 µM; also: nearly all actives have a fitted effect of over 65% in size; also: potency is read from the fitted curve at half-maximal effect
Phospholipid hydroperoxide glutathione peroxidase GPX4 (Homo sapiens), sequence (P36969 whole entry, looked up): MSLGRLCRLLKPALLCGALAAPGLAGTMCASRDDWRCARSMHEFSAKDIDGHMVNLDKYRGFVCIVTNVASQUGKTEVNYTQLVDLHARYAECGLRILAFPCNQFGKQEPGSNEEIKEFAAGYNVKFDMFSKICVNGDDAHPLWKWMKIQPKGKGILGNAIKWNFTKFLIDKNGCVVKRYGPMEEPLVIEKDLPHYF
In short: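 qHTS, GR-coupled: GPX4 200 nM + cpd 30 min RT → GSH 1 mM, NADPH 0.5 mM, GR 100 nM → CHP 0.5 mM start; fluor 340/450 at t0 and t15 min; no-enzyme wells as control.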

[5] = molecular target: Luciferin 4-monooxygenase (Photinus pyralis) (UniProt P08659); assay: Primary firefly luciferase (FLuc) qHTS assay for identification of artifact compounds. (AID 1845220); details: purified firefly luciferase, luminescence, 5 min; series mostly up to 54.1 µM; also: nearly all actives have a fitted effect of over 60% in size
In short: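 In this counter-screen for luciferase artifacts, test compounds met substrate (10 uM each luciferin and ATP) before 10 nM enzyme started the reaction. Light output was measured 5 min later.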

[6] = Primary fluorescence-based thiol-reactive (MSTI) qHTS assay for identification of artifact compounds. (AID 1845221); details: MSTI thiol-reactivity probe, 1 h; series mostly up to 53.8 µM;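 also: thiol-reactive compounds lower the probe fluorescence signal; nearly all actives have a fitted effect of over 65% in size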
In short: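 In PBS pH 7.4 with 2% DMSO, each compound met 4 uM MSTI for one hour at ambient temperature, shielded from light, before fluorescence detection.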

[7] = test system: Nanoluciferase (engineered Oplophorus gracilirostris luciferase); assay: Primary Nanoluciferase (NLuc) qHTS assay for identification of artifact compounds. (AID 1845222); details: NLuc-conditioned medium, Nano-Glo luminescence, 5 min; series mostly up to 54.1 µM;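 also: NLuc secreted into diluted conditioned medium of S16 cells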
In short: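 Using secreted nanoluciferase in S16 culture medium (0.22 um filtered, 1:55 dilution), compounds were preincubated 15 min at RT. Signal was generated with Nano-Glo reagent (1:100) over 5 min.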

[8] = Primary redox qHTS assay for identification of artifact compounds. (AID 1845223); details: Amplex Red/HRP redox cycling with DTT, fluorescence; series mostly up to 53.8 µM
In short: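 Redox-cycling detection via DTT (250 uM final) oxidation coupled to Amplex Red (25 uM)/HRP (250 mU/mL) in HBSS. 15 min preincubation plus 30 min after DTT, room temperature. Ex/Em 525/598 nm; 4-parameter Hill fit against DMSO and 10 uM DA3003.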

[9] = molecular target: Glutathione peroxidase 1 (Homo sapiens) (UniProt P07203); assay: Primary qHTS Assay for Inhibitors of Recombinant Selenoprotein Glutathione Peroxidase 1 (GPX1) (AID 1845191); details: recombinant GPX1, GR-coupled NADPH fluorescence, 15 min; series mostly up to 48.8 µM; also: nearly all actives have a fitted effect of over 65% in size; also: potency is read from the fitted curve at half-maximal effect
Glutathione peroxidase 1 (Homo sapiens), sequence (P07203 whole entry, looked up): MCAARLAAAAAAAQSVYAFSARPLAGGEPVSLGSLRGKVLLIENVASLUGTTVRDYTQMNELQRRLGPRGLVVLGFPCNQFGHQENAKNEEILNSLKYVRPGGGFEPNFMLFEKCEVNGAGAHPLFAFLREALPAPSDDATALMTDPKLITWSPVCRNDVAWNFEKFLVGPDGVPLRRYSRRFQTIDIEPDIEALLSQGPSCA
In short: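 GPX1 10 nM, GR 100 nM, GSH 1 mM, NADPH 0.5 mM, CHP 0.5 mM (final). 30-min cpd preincubation, RT. Ex340/Em450 read t=0, t=15 min.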

Cc1cc(Nc2nc(N[C@@H](C)c3ccc(F)cc3)c(C#N)cc2F)n[nH]1
activity [1]: -35.7%
activity [2]: -6.34%
Potency [3]: inactive
Potency [4]: inactive
Potency [5]: inactive
Potency [6]: inactive
Potency [7]: inactive
Potency [8]: inactive

Cc1c(CN2CCN(S(C)(=O)=O)CC2)sc2c(N3CCOCC3)nc(-c3cnc(N)nc3)nc12
activity [1]: -17.8%
activity [2]: -14.7%
Potency [9]: inactive
Potency [4]: inactive
Potency [5]: inactive
Potency [6]: inactive
Potency [8]: inactive

Cn1c(CNc2ccc(C(=N)N)cc2)nc2cc(C(=O)N(CCC(=O)O)c3ccccn3)ccc21
activity [1]: -1.22%
activity [2]: -0.426%
Potency [9]: inactive
Potency [4]: inactive
Potency [5]: inactive
Potency [6]: inactive
Potency [7]: inactive
Potency [8]: inactive

CCS(=O)(=O)c1cccc(-c2cc(C(=O)NC3CCN(C)CC3)c(C)c3[nH]c4ncc(C)cc4c23)c1
activity [1]: -55.9% and -55.5%
activity [2]: -15.8% and -17.5%
Potency [9]: inactive
Potency [4]: inactive
Potency [5]: inactive
Potency [6]: inactive
Potency [7]: inactive
Potency [8]: inactive

Nc1ncnc2c1c(-c1cnc3[nH]ccc3c1)nn2C1CCCC1
activity [1]: -56.1%
activity [2]: -52.4%
Potency [9]: inactive
Potency [4]: inactive
Potency [6]: inactive
Potency [7]: inactive
Potency [8]: inactive

Cc1ccc(C(N)=O)cc1Nc1nccc(-c2cn(C(C)C)c3cnccc23)n1
activity [1]: -53.8%
activity [2]: -56%
Potency [9]: inactive
Potency [4]: inactive
Potency [5]: inactive
Potency [6]: inactive
Potency [8]: inactive

CN1CCC(CNc2ccc3ncc(-c4cccc(OC(F)(F)F)c4)n3n2)CC1
activity [1]: -51.9%
activity [2]: -68.8%
Potency [4]: 22.7 µM (active) and 14.3 µM (active)
Potency [5]: inactive
Potency [6]: inactive
Potency [8]: inactive

OCCCNc1cc(-c2ccnc(Nc3cccc(Cl)c3)n2)ccn1
activity [1]: -65.5%
activity [2]: -82.3%
Potency [9]: inactive
Potency [4]: inactive
Potency [5]: inactive
Potency [6]: inactive
Potency [8]: inactive

Nc1ncnc2c1c(-c1cccc(OCc3ccccc3)c1)cn2C1CC(CN2CCCC2)C1 (stereo not drawn)
activity [1]: -68.2%
activity [2]: -98.1%
Potency [4]: inactive
Potency [5]: inactive
Potency [6]: inactive
Potency [7]: inactive
Potency [8]: inactive

CC(C)C[C@H](NC(=O)CNC(=O)c1cc(Cl)ccc1Cl)B(O)O
Potency [3]: 1.29 µM (active)
Potency [9]: inactive
Potency [4]: inactive

O=C(O)c1ccc2c(c1)nc(Nc1cccc(Cl)c1)c1ccncc12
activity [1]: -53.1%
activity [2]: -66.6%
Potency [4]: inactive
Potency [5]: inactive
Potency [8]: inactive

C=CCn1c(=O)c2cnc(Nc3ccc(N4CCN(C)CC4)cc3)nc2n1-c1cccc(C(C)(C)O)n1
activity [1]: -8.48%
activity [2]: -20.6%
Potency [9]: inactive
Potency [4]: inactive
Potency [5]: inactive
Potency [8]: inactive

COCCOc1ccc2c(c1)ncn2-c1ccc2cccc(N3CCC(N)CC3)c2n1
activity [1]: -9.06%
activity [2]: -17.7%
Potency [9]: inactive
Potency [4]: inactive
Potency [5]: inactive
Potency [6]: inactive
Potency [7]: inactive

C[C@@H](Oc1cc(-c2cnn(C3CCNCC3)c2)cnc1N)c1c(Cl)ccc(F)c1Cl
activity [1]: -57.8% and -68.4%
activity [2]: -33.1% and -60.2%
Potency [4]: inactive
Potency [5]: inactive
Potency [6]: inactive
Potency [7]: inactive
Potency [8]: inactive

O=C(c1ccc(Nc2nccc(-c3cc4ccccc4s3)n2)cc1)N1CCC(N2CCCC2)CC1
activity [1]: -19.2%
activity [2]: -17.2%
Potency [4]: inactive
Potency [5]: inactive
Potency [6]: inactive
Potency [7]: inactive
Potency [8]: inactive

CC(=O)SC[C@@H](C)C(=O)N1CCC[C@H]1C(=O)N[C@@H](Cc1ccccc1)C(=O)O
Potency [9]: inactive
Potency [4]: inactive

CCN1CCN(CC(=O)Nc2ccc(-c3cccc4c(=O)cc(N5CCOCC5)oc34)c3sc4ccccc4c23)CC1
Potency [9]: inactive
Potency [4]: inactive

C[C@@H]1CN(CC(=O)Nc2ccc3c(c2)Cc2cccc(-c4cc(=O)cc(N5CCOCC5)o4)c2S3)C[C@H](C)O1
Potency [9]: inactive

O=c1[nH]c(=O)n(C2CCCO2)cc1F (stereo not drawn)
Potency [9]: inactive
Potency [4]: inactive

COc1cc(C(C)C)c2c(c1)S(=O)(=O)N(COc1cc(=O)n3cccc(OCCN4CCCCC4)c3n1)C2=O
Potency [9]: inactive
Potency [4]: inactive

C[C@@H](Oc1cc(-n2cnc3ccc(CN4CCN(C)CC4)cc32)sc1C(N)=O)c1ccccc1C(F)(F)F
Potency [9]: inactive
Potency [4]: inactive

C[C@@]12O[C@@H](C[C@]1(O)CO)n1c3ccccc3c3c4c(c5c6ccccc6n2c5c31)CNC4=O
Potency [9]: inactive

C=C1C(=CC=C2CCC[C@]3(C)[C@@H]([C@H](C)C=C[C@H](C)C(C)C)CC[C@@H]23)C[C@@H](O)C[C@@H]1O
Potency [9]: inactive
Potency [4]: inactive

O=C(NCCCNc1nc(Nc2cccc(NC(=O)N3CCCC3)c2)ncc1I)c1cccs1
Potency [9]: inactive
Potency [4]: inactive

COc1cc(C(=O)NS(=O)(=O)c2ccccc2C)ccc1Cc1cn(C)c2ccc(NC(=O)OC3CCCC3)cc12
Potency [9]: inactive
Potency [4]: 9.04 µM (active)

CN1CCN(c2cc(C(=O)Nc3ccc4c(c3)-c3c(c(C(N)=O)nn3-c3ccc(F)cc3)CC4)c(Cl)cn2)CC1
Potency [9]: inactive
Potency [4]: inactive

Cc1nc2ccc(CN(C)c3ccc(C(=O)N[C@@H](CCC(=O)O)C(=O)O)s3)cc2c(=O)[nH]1
Potency [9]: 25.5 µM (active) and inactive and 22.7 µM (active)
Potency [4]: inactive

COc1ccc(CC2SC(=O)NC2=O)cc1C(=O)NCc1ccc(C(F)(F)F)cc1 (stereo not drawn)
Potency [9]: inactive

COc1cc2ncn(-c3cc(OCc4ccccc4C(F)(F)F)c(C(N)=O)s3)c2cc1OC
Potency [9]: inactive
Potency [4]: inactive

O=C(O)[C@H](Cc1c[nH]c2ccccc12)N1C(=O)c2ccccc2C1=O
Potency [9]: inactive
Potency [4]: inactive

Nc1nc(-c2nn(Cc3ccccc3F)c3ncccc23)nc(N)c1N1CCOCC1
Potency [9]: inactive
Potency [4]: inactive

CC[C@H](CO)Nc1nc(NCc2ccccc2)c2ncn(C(C)C)c2n1
Potency [9]: inactive
Potency [4]: inactive

CCN(CC)CCCCNc1ncc2cc(-c3cc(OC)cc(OC)c3)c(NC(=O)NC(C)(C)C)nc2n1
Potency [9]: inactive
Potency [4]: inactive

Cc1cc(Nc2cc(NC(=O)c3c(Cl)cccc3Cl)ccn2)nc(N)n1
Potency [9]: inactive
Potency [4]: inactive

Nc1ccn([C@@H]2CS[C@H](CO)O2)c(=O)n1
Potency [9]: inactive
Potency [4]: inactive

CC(C)c1ccccc1Cc1cc(C(=O)Nc2ccc(S(=O)(=O)c3ccccc3C(C)(C)C)cc2)c(O)c(O)c1O
Potency [9]: inactive
